In the assay the target is T1, ETS1 (UniProt P14921).
T1 sequence: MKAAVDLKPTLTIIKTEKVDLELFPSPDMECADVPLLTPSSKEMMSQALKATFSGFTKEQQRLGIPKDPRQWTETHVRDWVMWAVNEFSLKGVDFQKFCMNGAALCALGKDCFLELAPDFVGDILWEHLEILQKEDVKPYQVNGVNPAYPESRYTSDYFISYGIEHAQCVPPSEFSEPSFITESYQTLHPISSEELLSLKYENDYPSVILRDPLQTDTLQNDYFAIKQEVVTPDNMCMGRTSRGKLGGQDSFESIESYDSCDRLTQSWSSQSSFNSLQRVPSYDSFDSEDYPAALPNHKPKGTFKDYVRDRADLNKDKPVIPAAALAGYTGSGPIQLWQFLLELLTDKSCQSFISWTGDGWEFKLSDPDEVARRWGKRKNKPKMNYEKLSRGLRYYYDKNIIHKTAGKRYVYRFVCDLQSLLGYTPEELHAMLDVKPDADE
Nature of the assay: TF binding intensity (PBM fluorescence), negative control probe (arbitrary fluorescence units); higher = stronger binding. How it is done: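 gcPBM negative-control 36-bp genomic probes lacking TF binding sites. Each was incubated with recombinant human ETS1 or RUNX1 alone and detected by antibody fluorescence. Values are medians over replicate spots (4 spots for the ETS1-RUNX1 arrays, 3 for the ETS1-ETS1 array). The probes sit in constant array flanks that are not printed.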
Sequence “TCCTCACGAATCTCTCTACTTCTGTTCTTGCCCATC (protein concentration 10 nM)” gave a TF binding intensity of 135.
Under “CTCTGCCCAGTTGGTTGTGGCTCTTCATTACTGTGG (protein concentration 1 nM)” stands 512; under “GTGTGTGAGCGTGTACCCACAATGTGTAACTTAATT (protein concentration 1 nM)”, 484; under “ATACATACCTTTCACCCTCCATTGTGTGAGGCCCAG (protein concentration 10 nM)”, 114.
As for “GGCCCTGGGCCTGACCCATGAAATCATTTTTCCCTT (protein concentration 10 nM)”, the TF binding intensity turned out to be 94.3.
To “CACCTCCTAAACAAAGCCGCATAGGTGATGGTGATG (protein concentration 1 nM)” belongs 463.

The values are drawn from the supplement of paper PMC10681739.
